FBW7 activator: activators of human E3 ligase FBW7 | AlphaScreen FBW7–phospho-cyclin E peptide binding, activator screen | actives 0.13% (n = 650,000) | normalized activity (activation), % at 26.1 µM; in the data active = normalized activity above about 1.9%;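 note: purified mutant Fbw7 with reduced substrate affinity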
Target sequence (Q969H0 whole entry, looked up): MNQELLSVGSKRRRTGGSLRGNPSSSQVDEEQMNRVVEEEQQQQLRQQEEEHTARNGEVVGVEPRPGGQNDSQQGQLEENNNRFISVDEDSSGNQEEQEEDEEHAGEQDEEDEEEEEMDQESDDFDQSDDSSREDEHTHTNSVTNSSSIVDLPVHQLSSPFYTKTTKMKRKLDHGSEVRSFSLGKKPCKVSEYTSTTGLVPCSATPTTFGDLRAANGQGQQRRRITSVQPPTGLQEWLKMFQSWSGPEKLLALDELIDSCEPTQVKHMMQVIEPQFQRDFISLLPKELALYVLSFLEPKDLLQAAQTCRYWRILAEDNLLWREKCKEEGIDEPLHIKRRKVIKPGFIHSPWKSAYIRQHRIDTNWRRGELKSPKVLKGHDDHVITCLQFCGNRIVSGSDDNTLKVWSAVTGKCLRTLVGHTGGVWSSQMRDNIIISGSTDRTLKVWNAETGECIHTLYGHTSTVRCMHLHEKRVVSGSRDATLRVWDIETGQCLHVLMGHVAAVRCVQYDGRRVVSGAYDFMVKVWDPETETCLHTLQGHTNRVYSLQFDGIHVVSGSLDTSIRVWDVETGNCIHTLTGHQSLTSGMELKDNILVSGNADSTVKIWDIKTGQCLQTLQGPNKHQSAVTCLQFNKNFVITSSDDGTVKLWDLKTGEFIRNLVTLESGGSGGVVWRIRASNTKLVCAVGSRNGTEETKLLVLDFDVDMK
MITF inh: human MITF inhibition, primary screen. actives 0.91% (n = 650,000). inhibition, % at 2.6 µM. O75030. AlphaScreen MITF homodimerization, bead proximity signal; in the data active = inhibition above about 50%;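 note: 0% = vehicle wells with protein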
TEAD-YAP block: TEAD-YAP interaction inhibition. AID 1259422. actives 1.4% (n = 640,000). inhibition, % at 9.12 µM. HEK-TIYL cells, TEAD-Gal4/YAP UAS-luciferase luminescence; in the data active = inhibition above about 32%;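 note: 0% = median of test compound wells and 100% = reference inhibitor wells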
GPR151 activ: activates the human receptor GPR151 | activation, % at 11.2 µM | PathHunter beta-arrestin GPR151 cells, luminescence | AID 1508602 | actives 1% (n = 650,000) | Q8TDV0; in the data active = activation above about 4.9%;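 note: 0% = median of compound wells and 100% = cells with positive control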
GPR151 confirm: human GPR151 activation, confirmation screen | activation, % at 11.2 µM | 6,700 tested, under 10 active | shares compounds with GPR151 activ | GPR151 PathHunter beta-arrestin cells, luminescence, 90 min; % of EA-reagent control over plate median;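 active = mean percent activation across replicates above the confirmation screen cutoff of 4.91%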
GPR119 ag: activates human GPR119 in a GPR151 counter-screen; GPR119 PathHunter beta-arrestin cells, luminescence, 90 min; 0 = compound-well median, 100 = enzyme-acceptor control; activation, % at 11.2 µM; actives 0.3% (n = 6,700); shares compounds with GPR151 activ;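 active = mean percent activation in the counterscreen above 29.09%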;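 note: counterscreen on off-target GPR119 to flag nonselective hits from the GPR151 activator screen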
Numbers without * were called inactive; nt = not tested or not shown. The list is not random: actives were taken first. Their share in the collection is about 3.4%.

SMILES	FBW7 activator	MITF inh	TEAD-YAP block	GPR151 activ	GPR151 confirm	GPR119 ag
CCOC(=O)C1(CCOc2ccccc2)CCN(CCCSC)CC1	0	12	-7	-1	nt	nt
Cc1nc(NCc2cnn(C)c2C)sc1-c1ccn(-c2cccc(F)c2)n1	0	-10	-2	2	nt	nt
O=C(CCC(=O)Nc1ccc(Br)cc1)N/N=C/c1cccs1	0	-2	-6	6.0*	0	-18
Cc1oc(-c2ccc(Cl)cc2)nc1CS(=O)CC(=O)NC1CCCCC1 (stereo not given)	0	12	-3	8.3*	1	-3
COc1ccccc1CCNCc1c(C(=O)O)n(C)c2cc(C)ccc12	0	-7	11	9.8*	0	-6
O=C(CN1C(=O)c2cccc3cccc1c23)Nc1ccc(Br)cc1	0	3	-4	0	nt	nt
O=C(NC(=S)Nc1cccc(Cl)c1N1CCOCC1)c1ccco1	0	15	9	2	nt	nt
Cc1csc(=O)n1CCC(=O)OCC(=O)c1ccc(C2CCCCC2)cc1	0	8	-8	-1	nt	nt
O=C(Nc1ccc([N+](=O)[O-])cc1)/C(=C/c1ccccc1)NC(=O)c1ccccc1	0	-6	-2	7.3*	0	12
Oc1c(C(Nc2cccnc2)c2cccs2)ccc2cccnc12 (stereo not given)	0	3	27	1	nt	nt
COc1ccc(CN2CCC(N3CCCCC3)CC2)c(OC)c1	0	25	1	-1	nt	nt
CC(C)(C)c1nn2cnnc2n(/N=C/c2ccccc2O)c1=O	0	10	1	5.9*	-1	-6
NC(=O)C1CCN(c2ncnc3sc(-c4ccccc4)cc23)CC1	0	-8	-7	-1	nt	nt
O=C(Nc1ccc(F)c(Cl)c1)c1ccc(Cl)c([N+](=O)[O-])c1	0	3	2	1	nt	nt
CCCNC(=O)c1ccnc(NCCCN2CCCC2=O)c1	0	27	3	8.2*	-1	0
CC(=O)Oc1ccc2c(=O)c(-c3ccc4c(c3)OCCO4)c(C)oc2c1	1	13	-19	1	nt	nt
Cc1noc(C)c1C(=O)Nc1ccc(S(=O)(=O)N2CCCc3ccccc32)cc1	0	-1	11	0	nt	nt
COc1ccc(CCNCc2ccc(-n3ccnc3)cc2)cc1	0	36	-1	-1	nt	nt
CCOC(=O)CSCC(=O)N1N=C(c2cccs2)CC1c1cccc(OC)c1OC (stereo not given)	0	3	5	6.6*	0	8
COc1cc(NC(=O)Nc2ccc(Br)cc2Cl)cc(OC)c1OC	1	-7	-2	-1	nt	nt
CCN(CC)CCCn1c(-c2ccc(Cl)cc2)cn2c3ccccc3nc12	1	-3	2	0	nt	nt
CCc1ccc(C2C(C(C)=O)=C(O)C(=O)N2CCNCCO)cc1 (stereo not given)	0	10	3	5.4*	0	8
Cc1ccc(CC(=O)NCc2nc(-c3ccccc3)no2)cc1	0	0	1	5.7*	0	-5
O=C(Nc1ccc(Cl)cc1)c1cnn2cc(Br)cnc12	0	-8	-15	7.3*	0	-10
Nc1c(C(=O)Nc2ccc3c(c2)OCCO3)sc2nc(-c3cccs3)ccc12	0	-6	11	6.3*	-1	-2
SMILES	FBW7 activator	MITF inh	TEAD-YAP block	GPR151 activ	GPR151 confirm	GPR119 ag
COc1ccc(CCNC(=O)/C=C\C(=O)O)cc1OC	0	4	-5	5.0*	2	1
CC1=C(C(=O)Nc2ccc(F)cc2)C(c2ccc(N(C)C)cc2)C2=C(CC(C)(C)CC2=O)N1 (stereo not given)	0	14	-34	5.6*	0	4
COc1ccc(C(=O)Cn2ccsc2=N)cc1	0	-5	-52	-2	nt	nt
CC(=O)Nc1ccc(S(=O)(=O)Nc2ccc(O)c3ccccc23)cc1	0	2	15	-1	nt	nt
Cc1cc(C)n(-c2cc(NCCO)nc(C)n2)n1	0	-3	2	11*	0	-11
COc1cc(/C=N/N=C2\NC(=O)C(CC(=O)O)S2)ccc1OCc1ccccc1F (stereo not given)	0	8	-3	0	nt	nt
Oc1ccc(Cl)cc1CNc1nc2ccccc2[nH]1	0	-4	-16	2	nt	nt
CC1C2CCCN2CCN1Cc1cccc([N+](=O)[O-])c1 (stereo not given)	1	5	-8	9.7*	-1	-9
COc1ccccc1OC(C)C(=O)Nc1c(C)n(C)n(-c2ccccc2)c1=O (stereo not given)	0	9	13	6.7*	0	0
O=C(Nc1onc2c1CCC2)c1ccc2ccccc2c1	0	-9	-26	0	nt	nt
Cc1cccc2c(C(=O)NCCO)cc(-c3ccccc3)nc12	0	2	15	0	nt	nt
COC(=O)C1=CN(Cc2ccc(F)cc2)C=C(C(=O)OC)C1c1cccc(O)c1	0	3	2	5.2*	0	10
O=C(CN1C(=O)C2C3C=CC(C3)C2C1=O)Nc1ccccc1O (stereo not given)	0	-2	2	-2	nt	nt
CCN(CC)C(=O)c1c(NC(=O)c2ccccc2F)sc2c1CCC2	0	-13	-5	0	nt	nt
CC1(C)Cc2c(sc(NC(=O)c3ccccc3Br)c2C(N)=O)CO1	1	11	-9	0	nt	nt
Cn1c(=O)c(=O)n(C)c2cc(S(=O)(=O)CCC(=O)NCc3ccccc3)ccc21	1	-18	-10	6.1*	0	-4
CCOC(=O)c1cc2c(ccc3c2c(C)c(C)n3C)nc1C	0	4	-7	2	nt	nt
Cc1cc2ccccc2cc1Cn1c(-n2ccnc2)nc2c1c(=O)n(C)c(=O)n2C	0	2	6	1	nt	nt
CC1=C(NCc2ccccc2)CCC1=O	0	12	7	6.0*	-1	-4
Cc1cc(/C=C2/C(=O)NC(=O)N(Cc3ccco3)C2=O)c(C)n1-c1ccc(F)cc1	0	21	4	0	nt	nt
CCOc1ccc(CC(=O)Nc2ccc(-c3cn4c(n3)SCC4)cc2)cc1	0	-15	-6	5.1*	0	5
O=C(Nc1ccc(Br)cc1)C(=O)c1c[nH]c2ccccc12	0	0	-71	-1	nt	nt
CC(=O)Nc1ccc(Nc2cc(C)nc(Nc3ccc(C(F)(F)F)cc3)n2)cc1	0	2	16	5.3*	0	12
Cc1cc(C(=O)CN2CCC(C)CC2)c(C)n1-c1ccc(Cl)c(C(F)(F)F)c1	0	-8	6	0	nt	nt
CC(=O)N1CCN(S(=O)(=O)c2ccc(S(=O)(=O)N3CCC(C)CC3)cc2)CC1	0	15	-2	-1	nt	nt
COc1cccc(C(=O)N2CCN(Cc3cc(OC)c(OC)c(OC)c3)CC2)c1	0	49	-6	1	nt	nt
CCOc1ccc(N2C(=O)CC(S/C(N)=N/N=C(\C)c3ccccc3)C2=O)cc1 (stereo not given)	0	3	1	1	nt	nt

Bioassay records (PubChem)
